# Screens from PubChem BioAssay.
# Most compounds without a hit are left out; they make up all but 0.42% or so of the library.
# Vif-A3F inh: qHTS for Inhibitors of Vif-A3F Interactions: qHTS; 0.2% of 390,000 active; AID 602313, 2012; HeLa A3F-eYFP + Vif (tagged APOBEC3F with the HIV-1 protein that degrades it), YFP fluorescence increase; Potency, µM (highest dose often 46.1 µM), without a hit: top-dose activity, negative = active; also: potency is read from the fitted curve at half-maximal effect; % of control where 0% means no effect; nearly all actives have a fitted effect of over 65% in size
#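 HeLa cells stably expressing Vif plus C-terminally eYFP-tagged A3F were seeded, incubated overnight at 37 deg C, dosed with compound, incubated overnight again at 37 deg C. Yellow fluorescence (Ex 488/Em 500-530) reported blocked Vif-mediated A3F-eYFP degradation.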
# Rango release inh: qHTS Assay for Inhibitors of RanGTP induced Rango (Ran-regulated importin-beta cargo) - Importin beta complex dissociation | Potency, µM (top dose mostly 46.1 µM), for the others: at the highest dose activity change, negative = inhibition | 0.071% of 340,000 active | Snurportin-1 (Homo sapiens) + GTP-binding nuclear protein Ran (Homo sapiens) + Importin … | Biochemical FRET Rango-importin beta, RanGTP-induced dissociation; calls by dose curve; also: potency is read from the fitted curve at half-maximal effect; % of control where 0% means no effect; nearly all actives have a fitted effect of over 45% in size
#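 Rango/importin beta premix (0.1/0.25 uM final), PBS + 1 mM DTT + 0.02% Tween-20 + 0.1% BSA; cpd 5 min RT; FRET pre-read; + RanGTP-RCC1 (0.6 uM Ran, 2 mM GTP, 0.2 uM RCC1); 45 min RT; FRET post-read, ex 430, em 486/530 nm.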
# Vif-APOBEC3G blk: qHTS for Inhibitors of Vif-A3G Interactions: qHTS; Potency, µM (highest dose often 46.1 µM), without a hit: top-dose activity, negative = active, most hits filed as inhibitors; HeLa A3G-eYFP + Vif (tagged APOBEC3G with the HIV-1 protein that degrades it), YFP fluorescence, overnight; 0.076% of 410,000 active; DNA dC->dU-editing enzyme APOBEC-3G (Homo sapiens), Q9HC16; also: potency is read from the fitted curve at half-maximal effect; % is scaled to controls: 0 for no effect and ±100 for the full control effect; nearly all actives have a fitted effect of over 60% in size
#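 HeLa cells stably expressing Vif and C-terminally eYFP-tagged A3G, seeded overnight at 37 deg C, then exposed to compound by pintool overnight at 37 deg C. Rise in yellow fluorescence (Ex 488/Em 500-530, Acumen) marks blocked Vif-driven A3G degradation.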
# Epigenetic derep: Quantitative High-Throughput Screen for Regulators of Epigenetic Control. murine LDR cells, GFP reporter derepression, 30 h. Potency, µM (highest dose often 53.9 µM), for inactives: at the highest dose GFP activation, most hits filed as activators. 0.2% of 280,000 active; also: potency is read from the fitted curve at half-maximal effect; % of control where 0% means no effect; nearly all actives have a fitted effect of over 60% in size
#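 In this reporter-derepression format, murine cells bearing a silenced integrated CMV-GFP locus incubate with test compound (30 h, 37 C), then are washed and imaged; fluorescent objects of 20–120 um count as induced cells.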
# Rango complex inh: qHTS Assay for Inhibitors of Rango (Ran-regulated importin-beta cargo) - Importin beta complex formation | Importin subunit beta-1 (Homo sapiens), Q14974 | Rango CFP/YFP FRET sensor + importin beta, 45 min | Potency, µM (titrated, usually from 92.2 µM), for the others: top-dose inhibition of complex formation | 0.031% of 340,000 active; calls by dose curve;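 also: potency is read from the fitted curve at half-maximal effect; 0% = DMSO wells and 100% = buffer wells lacking importin beta; nearly all actives have a fitted effect of over 15% in size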
# Target sequence (Q14974 whole entry, looked up): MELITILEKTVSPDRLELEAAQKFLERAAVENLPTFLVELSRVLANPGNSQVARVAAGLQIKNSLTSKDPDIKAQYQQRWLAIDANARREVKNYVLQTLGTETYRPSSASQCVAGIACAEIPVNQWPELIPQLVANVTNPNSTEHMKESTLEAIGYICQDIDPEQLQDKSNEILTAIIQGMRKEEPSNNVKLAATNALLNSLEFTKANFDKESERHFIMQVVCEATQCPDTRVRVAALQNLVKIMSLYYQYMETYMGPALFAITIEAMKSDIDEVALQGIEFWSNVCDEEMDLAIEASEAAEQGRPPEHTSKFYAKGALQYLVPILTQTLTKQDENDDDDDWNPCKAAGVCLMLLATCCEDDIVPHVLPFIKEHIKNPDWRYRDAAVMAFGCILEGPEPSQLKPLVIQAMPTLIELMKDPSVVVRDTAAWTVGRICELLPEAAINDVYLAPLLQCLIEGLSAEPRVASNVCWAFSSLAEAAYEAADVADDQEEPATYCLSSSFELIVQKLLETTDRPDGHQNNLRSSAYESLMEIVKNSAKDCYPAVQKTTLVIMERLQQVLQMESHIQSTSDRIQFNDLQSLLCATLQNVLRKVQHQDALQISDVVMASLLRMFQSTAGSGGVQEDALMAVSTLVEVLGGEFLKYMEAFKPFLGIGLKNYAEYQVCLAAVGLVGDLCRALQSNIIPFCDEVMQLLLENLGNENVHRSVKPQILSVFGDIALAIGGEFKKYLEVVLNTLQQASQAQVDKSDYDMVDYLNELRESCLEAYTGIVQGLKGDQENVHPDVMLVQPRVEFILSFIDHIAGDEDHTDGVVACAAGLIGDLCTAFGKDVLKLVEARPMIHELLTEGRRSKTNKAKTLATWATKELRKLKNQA
#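 Inhibition scored from the CFP 486 nm/YFP 530 nm FRET ratio 45 min after adding 0.125 microM importin beta to 50 nM Rango biosensor preincubated 5 min with compound (room temperature, PBS with DTT, Tween-20, BSA). No-importin wells as positive control.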
# C127i cell count: Parental Cell Counter Screen Assay for Epigenetic Modulators: Hit Validation; shares compounds with Epigenetic derep; mouse c127i parental cells, fluorescent cell count, 30 h; Potency, µM, for inactives: at the top dose fluorescent cell count, usual class: activators; 20% of 60 active
# HCC4017 viab: HCC4017 Cell Viability Secondary Assay for qHTS Assay for Epigenetic Modulators; shares compounds with Epigenetic derep; HCC4017 NSCLC viability, CellTiter-Glo ATP luminescence, 72 h; Potency, µM (series often up to 46.1 µM), without a hit: at the highest dose activity change, negative = cytotoxicity, hits mostly cytotoxic; 30% of 45 active; AID 493071, 2011
# H358 viab: H358 Cell Viability Secondary Assay for qHTS Assay for Epigenetic Modulators: Round 2. shares compounds with Epigenetic derep. H358 NSCLC viability, ATP luminescence, 72 h. Potency, µM (highest dose often 46.1 µM), without a hit: at the highest dose activity change, negative = viability loss, most hits filed as cytotoxic. 30% of 45 active
# Starred values were filed as active, the others as inactive; u = inconclusive; x = no result shown. Unless noted, calls follow the shape of the dose curve; as a rule, active = well fitted curve in the direction sought with a large enough effect; inconclusive = small, poorly fitted or top-dose-only effect, or another doubt; inactive = no such curve, though single readings can be large; an effect the other way counts as inactive or inconclusive.
SMILES,Vif-A3F inh,Rango release inh,Vif-APOBEC3G blk,Epigenetic derep,Rango complex inh,C127i cell count,others
CC(C)C(=O)N1CCN(c2ccc(NC(=O)c3ccc([N+](=O)[O-])o3)cc2Cl)CC1,1%,4%,u,u,0%,u,
COc1cc(/C=C(\C#N)c2nc3ccc(C)cc3[nH]2)cc([N+](=O)[O-])c1O,16%,-2%,-1%,-1%,u,x,
CCc1nnc(NC(=O)c2cccc(C(=O)Nc3nnc(CC)s3)n2)s1,-12%,-5%,-2%,2.5µM*,0%,6%,HCC4017 viab=0.5µM*;H358 viab=0.56µM*
CCCCOc1ccc(OC(=O)c2sc3ncn(Cc4cccc(F)c4)c(=O)c3c2C)cc1,4%,x,2%,-1%,x,x,
O=C1CN(c2nc(-c3ccccc3)c3cc(Cl)ccc3n2)c2ccccc2N1,u,0%,0%,u,-3%,14%,HCC4017 viab=-26%;H358 viab=u
COc1ccc(/C=C/c2nc(C#N)c(N3CCCCC3)o2)cc1OC,1%,x,5%,7%,x,x,
CN(C)S(=O)(=O)c1ccc2c(c1)/C(=C/c1cc3c([nH]1)CCCC3)C(=O)N2,u,u,u,7.9µM*,u,3.2µM*,
CCCC(=O)N1CCN(c2ccc(NC(=O)c3ccc([N+](=O)[O-])o3)cc2Cl)CC1,0%,-5%,u,u,-3%,4%,HCC4017 viab=1.8µM*;H358 viab=2.5µM*
CCOc1ccccc1NC1(c2ccccc2)C(=O)c2ccccc2C1=O,2%,x,0%,-1%,x,x,
Cc1ccc(S(=O)(=O)C(CNS(=O)(=O)c2ccc(F)c(C)c2)c2cccs2)cc1 (stereo not given),-6%,x,7%,0%,x,x,
CN(C)S(=O)(=O)c1ccc2c(c1)C(=O)c1cc(S(=O)(=O)N(C)C)ccc1CC2,4%,-18%,1%,x,u,x,
Cc1cccc(NC(=O)CSc2nc3ccc(NC(=O)c4ccco4)cc3s2)c1,1%,x,1%,0%,x,x,
Cc1ccc(/C=[N+](\[O-])c2ccc(N(C)C)cc2)c2nsnc12,15%,5%,-23%,u,1%,18%,HCC4017 viab=14µM*;H358 viab=28µM*
CCN(CC)CCCNC(=O)CSc1c2c(nc3cc(Cl)ccc13)CCCC2,-4%,14%,-13%,u,4%,5%,HCC4017 viab=u;H358 viab=28µM*
CC1CCCN(c2nc3nonc3nc2Nc2ccccc2F)C1 (stereo not given),3%,-7%,-7%,1%,-1%,x,
O=C(O)CCCCCN1C(=O)/C(=C\c2ccc(-c3ccc(Cl)cc3)o2)SC1=S,u,-3%,-6%,3.5µM*,u,7.9µM*,
CC(=O)N[C@@H](CSC/C=C(\C)CCC=C(C)C)C(=O)O,x,x,x,6%,x,x,
CC(=O)N[C@@H](CSC(=O)[C@]1([C@@H](O)C(C)C)NC(=O)[C@H](C)[C@@H]1O)C(=O)O,x,x,x,u,x,25µM*,
COc1cccc(CNC(=O)CN2N=C(c3ccc(C)cc3)CCC2=O)c1,-9%,x,2%,1%,x,x,
O=C(CSc1c2c(nc3cc(Cl)ccc13)CCCC2)NCCCN1CCOCC1,4%,9%,-20%,-2%,-4%,x,
Cc1noc(C)c1S(=O)(=O)N1CCCC(C(=O)Nc2ccc(C(C)C)cc2)C1 (stereo not given),-6%,x,3%,2%,x,x,
Cc1ccc(-c2nc(CS(=O)CC(=O)N3CCN(c4ccc(Cl)cc4)CC3)c(C)o2)cc1 (stereo not given),5%,x,2%,-1%,x,x,
CN1CCN(c2ccc(NC(=O)c3ccc([N+](=O)[O-])o3)cc2Cl)CC1,-1%,-4%,u,x,5%,x,
COc1ccc(OC)c(Nc2nc3nonc3nc2N2CCCC(C)C2)c1 (stereo not given),-9%,-1%,-5%,u,0%,14µM*,
CCCOc1cc(N(CC)CC)ccc1/C=C(/C#N)c1nc2ccc(C)cc2[nH]1,3.2µM*,u,u,2%,u,2.5µM*,
O=C1C=C(Nc2ccc(Cl)cc2)C(=O)N1c1ccc(Cl)cc1,u,-14%,-15%,10µM*,3%,u,HCC4017 viab=-3%;H358 viab=14%
S=C(Nc1ccccc1)c1ccccn1,-1%,-6%,u,5.6µM*,1%,22µM*,HCC4017 viab=-27%;H358 viab=-17%
Cc1ccc(NC(=O)CN2C(=O)COc3ccc(S(=O)(=O)N4CCCCCC4)cc32)c(C)c1,8%,x,3%,7%,x,x,
N#Cc1sc2nc(-c3ccccc3)cc(C(F)(F)F)c2c1N,u,-6%,-13%,u,7%,16µM*,
